The target of test [1] is Lysosomal acid glucosylceramidase (Homo sapiens) (UniProt P04062). The experiment in a line: Glucocerebrosidase-p2 (AID 348; in the data active = potency below about 10 µM; also: potency is read from the fitted curve at half-maximal effect). The settings on record: purified GBA, blue fluorogenic substrate, 40 min. Summed up:
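Normal human glucocerebrosidase (0.2 nM) with blue fluorogenic substrate (80 uM final) in citrate/phosphate pH 5.9 with 10mM sodium taurocholate, 0.01% tween-20; 40 min RT, NaOH/glycine stop; fluorescence Ex 365/Em 440; AC50 from a titration from 0.6 nM upwards.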

Test [2] in a line: AP1 Signaling Pathway (AID 357).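 Also: ME-180 reporter cells stimulated with EGF at its EC50 level; % is scaled to controls: 0 for no effect and ±100 for the full control effect.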 The settings on record: ME-180 AP-1-bla reporter, EGF-induced, beta-lactamase ratio, 5 h; at 7.69 µM (top of the series) unless noted. Put shortly: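 Beta-lactamase reporter under AP-1 response element, ME-180 background. Stimulus: EC50 EGF. Compound exposure 5 h, 37 °C. Detection: CCF4, 2.5 h RT, 460/530 nm. Values: AC50 from titration.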
Test [3] is described as follows: NFAT Signaling Pathway (AID 444).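 Also: carbachol stimulus at about its EC50 of 1 µM final; % is scaled to controls: 0 for no effect and ±100 for the full control effect.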 As to conditions: Jurkat NFAT-bla M1, carbachol, beta-lactamase ratio, 5 h; at 7.69 µM (top of the series) unless noted. Summed up:
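Jurkat cells carrying an NFAT-driven β-lactamase reporter and co-transfected muscarinic M1 receptor were treated with compound plus carbachol (1 uM final, an EC50 level) for 5 h at 37 °C. CCF4 loading followed for 1 h at RT; 460/530 nm ratio gave %activity.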

The nature of test [4]: Stat Signaling Pathway (AID 446).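 Also: ME-180 cervical cancer cells given 40 pM IL-6 alongside compound; SIE-controlled beta-lactamase reporter measured as 460/530 nm FRET emission ratio; % is scaled to controls: 0 for no effect and ±100 for the full control effect.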 As to conditions: ME-180 SIE beta-lactamase reporter, IL-6 stimulated, 5 h; at 7.69 µM (top of the series) unless noted. Put shortly: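 FRET read-out (405 nm excitation, 460/530 nm emission) of a beta-lactamase reporter under a STAT-inducible element in ME-180 cervical carcinoma cells. Cells with compound receive 40 pM IL-6 for 5 h. Values are normalised to AC90 stimulation and AC90 JAK-inhibitor controls.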

Test [5] concerns the target Glucocorticoid receptor (Homo sapiens) (UniProt P04150). The experiment in a line: GR-GFP Redistribution (AID 450;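 active = compounds whose dose series gives a full or clear partial fitted curve of increased nuclear translocation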; also: potency is read from the fitted curve at half-maximal effect). As to conditions: U2OS GR-GFP nuclear translocation, laser cytometry, 2 h.
Test [6] shares this target. The experiment in a line: GR-EFC Redistribution (AID 451; calls by dose curve; also: potency is read from the fitted curve at half-maximal effect). The settings on record: CHO-K1 GR-EFC translocation, beta-gal luminescence, 2 h. Summed up:
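CHO-K1 cells stably expressing nuclear-localized β-gal enzyme acceptor and GR fused C-terminally to the enzyme donor fragment; ligand-driven nuclear translocation restores β-gal by complementation. Compounds titrated up to 46 uM final, 2 h at 37 °C; luminescence read.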

The target in test [7] is Mitogen-activated protein kinase 10 (Mus musculus) (UniProt Q61831). The experiment in a line: JNK3 AlphaScreen Assay (AID 530).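 Also: kinase came from lysate of stimulated human HepG2 cells; signal reports phosphorylation of biotinylated GST-cJun 1-79 at Ser73 with 10 µM ATP; % is scaled to controls: 0 for no effect and ±100 for the full control effect.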 As to conditions: JNK3 lysate, c-Jun phosphorylation; series mostly up to 57.1 µM. Summed up:
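Phosphorylation of biotinylated GST-cJun(1-79) at Ser73 is measured by AlphaScreen proximity luminescence. Enzyme is JNK3 in HepG2 lysates activated with interleukin-1beta and tumor necrosis factor alpha; ATP is 10 uM final.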

Test [8] addresses Cytochrome P450 3A4 (Homo sapiens) (UniProt P08684). The experiment in a line: qHTS Assay for Activators of Cytochrome P450 3A4 (AID 885; active = well fitted curve in the direction sought with a large enough effect; an effect the other way counts as inactive or inconclusive; also: nearly all actives have a fitted effect of over 65% in size). The settings on record: recombinant CYP3A4, Luciferin-PPXE luminescence, 60 min; series mostly up to 57.1 µM. Summed up:
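Luminescent readout of luciferin formed from 25 uM Luciferin-PPXE (KM level) by 20 nM CYP3A4 in 200 mM KPO4, with 60 min NADPH-driven reaction at room temperature after 10 min compound exposure. Ketoconazole (57 uM) defined 100% inhibition.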

Test [9] concerns the target Cytochrome P450 2C19 (Homo sapiens) (UniProt P33261). The experiment in a line: qHTS Assay for Inhibitors and Substrates of Cytochrome P450 2C19 (AID 899; active = well fitted curve in the direction sought with a large enough effect; an effect the other way counts as inactive or inconclusive; also: potency is read from the fitted curve at half-maximal effect; nearly all actives have a fitted effect of over 60% in size). As to conditions: recombinant CYP2C19, luciferin-H EGE luminescence; series mostly up to 57.1 µM. Summed up: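 Human CYP2C19 (5nM) with Luciferin-H EGE at 10uM (its KM) in 50mM KPO4 was preincubated with compound for 10 min at 37C. NADPH regeneration started a 60 min 37C reaction. Luciferin was read by luminescence, normalized to 57uM ketoconazole.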

Test [10] in a line: Confirmation and Secondary Assay for Modulators of Hemoglobin Beta Chain Splicing at IVS2 654 locus (AID 910; active = well fitted curve in the direction sought with a large enough effect; an effect the other way counts as inactive or inconclusive;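 also: per-well total GFP intensity by laser scanning cytometry after 2-day treatment; % of control where 0% means no effect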). The settings on record: HeLa EGFP-654 splicing reporter, GFP fluorescence, 48 h; series mostly up to 38.3 µM. Summed up: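 HeLa cells stably carrying EGFP interrupted by mutant beta-globin IVS2-654 intron (CMV-driven) were treated with compound for 2 days at 37C; corrected splicing was scored as total peak GFP intensity per well (488 nm excitation, 500-520 nm emission).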

A short description of test [11]: Confirmation and Secondary Assay for Modulators of Hemoglobin Beta Chain Splicing at IVS2 705 locus (AID 930; active = well fitted curve in the direction sought with a large enough effect; an effect the other way counts as inactive or inconclusive;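 also: HeLa cells stably expressing the EGFP-705 splicing reporter; GFP fluorescence per well restored by corrected splicing of the IVS2-705 intron in EGFP; % of control where 0% means no effect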). As to conditions: HeLa EGFP-705 splicing reporter, GFP fluorescence, 48 h; series mostly up to 38.3 µM. Summed up:
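Stable HeLa line with EGFP disrupted by mutant beta-globin intron 2 (705). Overnight attachment, then 2 days of compound at 37C, 5% CO2. Signal: peak GFP intensity summed over objects 5-250 µm.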

Test [12] can be described thus: qHTS Assay for Lipid Storage Modulators (AID 1519; calls by dose curve). As to conditions: Drosophila S3 cells, BODIPY lipid droplet/cell ratio, laser cytometry, cells loaded with oleic acid; for activity change, negative = inhibition: at 57.5 µM (top of the series). Summed up: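 Cells seeded at 5,000 per well were treated with compounds over a concentration series and loaded with oleic acid (400 uM, as added). Lipid droplet fluorescence (488 nm excitation, 500-530 nm channel) was read by laser-scanning cytometry and normalized to 20 uM Triacsin C.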

Test [13] can be described thus: Primary qHTS for small molecule stabilizers of the endoplasmic reticulum resident proteome: Secreted ER Calcium Modulated Protein (SERCaMP) assay (AID 1508630; active = well fitted curve in the direction sought with a large enough effect; an effect the other way counts as inactive or inconclusive; also: % is scaled to controls: 0 for no effect and ±100 for the full control effect). The settings on record: SH-SY5Y GLuc-SERCaMP (Gaussia luciferase released on ER calcium loss) secretion, thapsigargin, luminescence; series mostly up to 38.4 µM. Put shortly:
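The SH-SY5Y reporter protocol was run at 3 concentrations up to 38.3 uM (primary) or 11 concentrations (follow-up): 16 h compound, 100 nM thapsigargin for 4 h, then extracellular luciferase luminescence.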

For test [14], the target named is Cytochrome P450 1A2 (Homo sapiens) (UniProt P05177). The experiment in a line: p450-cyp1a2 (AID 410; calls by dose curve). The settings on record: recombinant CYP1A2, luciferin-ME demethylation, luminescence; series mostly up to 57 µM. Put shortly: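 O-Demethylation of luciferin 6' methyl ether by human CYP1A2 is monitored as luciferase luminescence. Substrate sits at Km (100uM); enzyme is 20nM. Values are scaled to 57 uM furafylline as maximal inhibition.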

Test [15] addresses 3',5'-cyclic-AMP phosphodiesterase 4B (Homo sapiens) (UniProt Q07343). The experiment in a line: qHTS Assay for Inhibitors of PDE-IV (AID 607; active = well fitted activation curve with a large enough effect in the main read-out, with a control signal flat, not every such curve was filed as active; also: % of control where 0% means no effect). The settings on record: HEK293 ACTOne CNG channel cells, membrane potential fluorescence; series mostly up to 22.9 µM. Summed up: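 Cell-based read-out of cAMP via a modified cyclic nucleotide-gated channel and membrane potential dye (535/590 nm) in HEK293 cells expressing PDE4 endogenously. Compounds tested up to 22.9 uM final; 100 uM RO 20-1724 reference.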

The target in test [16] is Cytochrome P450 2D6 (Homo sapiens) (UniProt P10635). The experiment in a line: qHTS Assay for Inhibitors and Substrates of Cytochrome P450 2D6 (AID 891; active = well fitted curve in the direction sought with a large enough effect; an effect the other way counts as inactive or inconclusive; also: potency is read from the fitted curve at half-maximal effect; nearly all actives have a fitted effect of over 60% in size). The settings on record: recombinant CYP2D6, luciferin-ME EGE luminescence; series mostly up to 57.1 µM. Put shortly: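 Luminescent read-out of luciferin formed by 5 nM human CYP2D6 demethylating 30 uM Luciferin-ME EGE (Km level) over 60 min at room temperature after NADPH regeneration addition. Data normalized to full inhibition by 1.43 uM quinidine.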

The nature of test [17]: qHTS Assay for Identification of Small Molecule Agonists for Hypoxia Response Element Signaling Pathway (AID 914; active = well fitted activation curve with a large enough effect in the signal ratio, with a control signal flat, not every such curve was filed as active; the % refers to the signal ratio; also: potency is read from the fitted curve at half-maximal effect). The settings on record: ME-180 (cervical carcinoma) HRE-bla reporter, beta-lactamase ratio, CoCl2, 17 h; activation: stronger effect = higher value. Put shortly:
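Reporter activity (beta-lactamase, CCF4 460nm/530nm ratio) in HRE-bla ME-180 cells is recorded after 17 h compound exposure with EC50 CoCl2 at 37 degrees Celsius. AC50 values come from titration data.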

Where [18] appears, read: measured here: cell count channel max response.
Where [19] appears, read: measured here: lipid channel max response.

Inconclusive results are not listed. Active and inactive are the calls of the source. Unless noted, calls follow the shape of the dose curve; as a rule, active = well fitted curve in either direction with a large enough effect (not every such curve was filed as active); inconclusive = small, poorly fitted or top-dose-only effect, or another doubt; inactive = flat fitted curve, though single readings scatter.

Sequence of Lysosomal acid glucosylceramidase (Homo sapiens) (P04062 whole entry, looked up): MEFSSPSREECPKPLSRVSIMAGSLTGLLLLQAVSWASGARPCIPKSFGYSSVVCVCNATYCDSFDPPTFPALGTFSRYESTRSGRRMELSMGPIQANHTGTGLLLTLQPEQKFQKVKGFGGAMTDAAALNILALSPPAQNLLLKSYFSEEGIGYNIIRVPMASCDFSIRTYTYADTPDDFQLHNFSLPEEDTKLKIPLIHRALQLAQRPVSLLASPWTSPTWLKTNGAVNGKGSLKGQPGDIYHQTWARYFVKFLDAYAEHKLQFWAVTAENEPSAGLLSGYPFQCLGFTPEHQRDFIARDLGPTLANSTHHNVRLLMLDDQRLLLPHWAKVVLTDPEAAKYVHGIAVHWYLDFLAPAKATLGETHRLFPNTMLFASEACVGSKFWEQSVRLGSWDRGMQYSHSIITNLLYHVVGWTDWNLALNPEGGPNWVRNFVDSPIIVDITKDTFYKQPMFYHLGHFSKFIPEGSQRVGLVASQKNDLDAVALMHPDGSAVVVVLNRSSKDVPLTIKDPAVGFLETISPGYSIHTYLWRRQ
Sequence of Glucocorticoid receptor (Homo sapiens) (P04150 whole entry, looked up): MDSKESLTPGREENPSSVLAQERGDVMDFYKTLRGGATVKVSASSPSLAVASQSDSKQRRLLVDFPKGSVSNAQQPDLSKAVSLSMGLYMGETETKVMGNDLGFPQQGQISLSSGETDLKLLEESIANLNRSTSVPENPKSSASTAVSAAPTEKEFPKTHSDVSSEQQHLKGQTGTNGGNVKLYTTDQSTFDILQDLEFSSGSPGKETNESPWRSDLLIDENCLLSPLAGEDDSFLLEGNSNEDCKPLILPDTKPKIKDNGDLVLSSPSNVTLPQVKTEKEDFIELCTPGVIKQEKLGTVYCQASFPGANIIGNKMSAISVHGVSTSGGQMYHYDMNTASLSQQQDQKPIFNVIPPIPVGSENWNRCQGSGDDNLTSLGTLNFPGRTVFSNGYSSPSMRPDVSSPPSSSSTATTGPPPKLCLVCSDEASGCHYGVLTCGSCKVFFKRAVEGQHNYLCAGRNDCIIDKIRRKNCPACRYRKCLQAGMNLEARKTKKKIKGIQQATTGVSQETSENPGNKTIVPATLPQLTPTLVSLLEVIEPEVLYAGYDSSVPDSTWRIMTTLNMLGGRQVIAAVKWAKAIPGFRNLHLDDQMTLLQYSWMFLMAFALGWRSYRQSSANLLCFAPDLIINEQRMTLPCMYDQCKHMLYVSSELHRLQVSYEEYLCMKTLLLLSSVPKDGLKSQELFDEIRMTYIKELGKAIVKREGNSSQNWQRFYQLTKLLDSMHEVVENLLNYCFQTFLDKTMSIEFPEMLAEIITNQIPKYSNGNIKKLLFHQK
Sequence of 3',5'-cyclic-AMP phosphodiesterase 4B (Homo sapiens) (Q07343 whole entry, looked up): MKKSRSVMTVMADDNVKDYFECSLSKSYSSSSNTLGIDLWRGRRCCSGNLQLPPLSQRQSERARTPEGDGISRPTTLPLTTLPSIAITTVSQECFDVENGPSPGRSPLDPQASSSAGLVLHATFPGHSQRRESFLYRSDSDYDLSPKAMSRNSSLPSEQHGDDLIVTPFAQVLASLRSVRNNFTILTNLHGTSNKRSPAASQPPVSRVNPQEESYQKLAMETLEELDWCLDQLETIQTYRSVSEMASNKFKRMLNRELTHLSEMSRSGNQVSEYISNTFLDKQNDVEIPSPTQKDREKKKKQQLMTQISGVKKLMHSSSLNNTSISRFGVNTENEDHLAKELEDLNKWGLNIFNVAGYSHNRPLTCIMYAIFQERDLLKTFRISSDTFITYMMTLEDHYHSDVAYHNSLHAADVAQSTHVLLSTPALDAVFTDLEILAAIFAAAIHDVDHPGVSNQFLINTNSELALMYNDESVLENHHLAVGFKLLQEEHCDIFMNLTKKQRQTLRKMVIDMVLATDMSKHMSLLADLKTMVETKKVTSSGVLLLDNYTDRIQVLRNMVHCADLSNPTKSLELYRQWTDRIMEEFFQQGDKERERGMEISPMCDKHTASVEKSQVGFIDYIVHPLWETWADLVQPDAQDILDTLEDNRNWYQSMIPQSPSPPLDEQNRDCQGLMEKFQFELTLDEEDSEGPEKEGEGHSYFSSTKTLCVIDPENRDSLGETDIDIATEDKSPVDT
Sequence of Cytochrome P450 3A4 (Homo sapiens) (P08684 whole entry, looked up): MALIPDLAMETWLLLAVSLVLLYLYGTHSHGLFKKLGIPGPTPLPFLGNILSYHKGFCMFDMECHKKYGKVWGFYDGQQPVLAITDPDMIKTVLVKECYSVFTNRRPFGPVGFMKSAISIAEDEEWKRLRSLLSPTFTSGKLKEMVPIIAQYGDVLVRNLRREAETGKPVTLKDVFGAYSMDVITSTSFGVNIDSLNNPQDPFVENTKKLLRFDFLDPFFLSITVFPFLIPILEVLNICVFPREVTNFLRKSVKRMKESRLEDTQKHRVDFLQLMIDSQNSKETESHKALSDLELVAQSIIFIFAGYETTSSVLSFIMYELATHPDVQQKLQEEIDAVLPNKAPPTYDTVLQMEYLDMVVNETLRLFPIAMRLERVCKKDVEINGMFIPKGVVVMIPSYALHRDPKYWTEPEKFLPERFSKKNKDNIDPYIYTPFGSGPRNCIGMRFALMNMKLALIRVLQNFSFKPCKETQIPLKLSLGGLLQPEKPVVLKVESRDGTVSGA
Sequence of Cytochrome P450 1A2 (Homo sapiens) (P05177 whole entry, looked up): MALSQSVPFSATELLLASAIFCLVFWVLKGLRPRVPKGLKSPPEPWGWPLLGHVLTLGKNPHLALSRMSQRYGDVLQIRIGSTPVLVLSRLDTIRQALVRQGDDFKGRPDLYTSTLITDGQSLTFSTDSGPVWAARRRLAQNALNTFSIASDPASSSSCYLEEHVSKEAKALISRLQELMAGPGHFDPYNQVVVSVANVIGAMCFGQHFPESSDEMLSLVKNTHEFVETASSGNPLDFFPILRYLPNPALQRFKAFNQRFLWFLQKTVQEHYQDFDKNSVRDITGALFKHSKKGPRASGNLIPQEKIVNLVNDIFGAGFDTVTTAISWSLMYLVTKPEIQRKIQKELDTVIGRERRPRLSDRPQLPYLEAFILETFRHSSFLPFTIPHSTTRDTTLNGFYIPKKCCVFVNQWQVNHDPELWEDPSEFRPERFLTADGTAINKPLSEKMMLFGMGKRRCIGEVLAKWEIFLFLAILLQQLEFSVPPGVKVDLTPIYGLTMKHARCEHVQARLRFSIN
Sequence of Cytochrome P450 2D6 (Homo sapiens) (P10635 whole entry, looked up): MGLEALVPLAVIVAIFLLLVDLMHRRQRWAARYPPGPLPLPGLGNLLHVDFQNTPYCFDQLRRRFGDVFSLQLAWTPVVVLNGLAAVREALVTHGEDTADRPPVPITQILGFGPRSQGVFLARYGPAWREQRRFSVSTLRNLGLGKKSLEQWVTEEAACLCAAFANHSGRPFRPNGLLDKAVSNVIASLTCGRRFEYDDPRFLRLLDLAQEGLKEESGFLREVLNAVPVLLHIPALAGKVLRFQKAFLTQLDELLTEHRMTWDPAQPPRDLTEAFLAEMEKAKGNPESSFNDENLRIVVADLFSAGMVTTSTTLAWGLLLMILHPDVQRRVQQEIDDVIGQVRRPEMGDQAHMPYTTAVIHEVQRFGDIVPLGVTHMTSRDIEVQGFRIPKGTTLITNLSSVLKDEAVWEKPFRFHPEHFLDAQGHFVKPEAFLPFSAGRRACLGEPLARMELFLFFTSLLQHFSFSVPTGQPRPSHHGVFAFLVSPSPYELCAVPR
Sequence of Cytochrome P450 2C19 (Homo sapiens) (P33261 whole entry, looked up): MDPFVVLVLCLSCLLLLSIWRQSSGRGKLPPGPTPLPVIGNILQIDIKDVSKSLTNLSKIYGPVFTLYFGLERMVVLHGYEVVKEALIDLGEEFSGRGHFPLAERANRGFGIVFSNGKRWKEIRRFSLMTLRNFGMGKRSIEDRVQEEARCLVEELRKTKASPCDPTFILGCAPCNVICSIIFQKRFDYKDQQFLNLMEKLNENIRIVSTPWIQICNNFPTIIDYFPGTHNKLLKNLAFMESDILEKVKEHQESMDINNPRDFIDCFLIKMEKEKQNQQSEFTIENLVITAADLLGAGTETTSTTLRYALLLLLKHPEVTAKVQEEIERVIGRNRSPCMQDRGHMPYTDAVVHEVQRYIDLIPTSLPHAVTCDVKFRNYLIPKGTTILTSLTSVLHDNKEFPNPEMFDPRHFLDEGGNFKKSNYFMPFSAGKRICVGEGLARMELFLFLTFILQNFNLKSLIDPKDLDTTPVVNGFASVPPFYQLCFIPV

Turning to `Cc1ccccc1-c1cc(Nc2ccc(F)cc2)ncn1`, the Potency in test [1] is > 11.4 µM (inactive); in [5], > 46 µM (inactive); in test [6], > 46 µM (inactive); in test [9] it was 0.631 µM (active). The activity change, negative = inhibition was -11.7% (inactive) in [2], 6.17% (inactive) in [3] and 9.27% (inactive) in test [12]. Further, the activity, negative = inhibition in [4] was -0.99% (inactive). The Potency result in test [7], in test [8] and in test [10] was “inactive” in each case. Further, the compound was classed as inactive in [11] and in test [13]. Besides, the max response was -1.72% in test [12] (setting [18]) and 7.96% in test [12] (setting [19]).

Regarding `Cc1cccc(CNc2ncnc3ccc(-c4ccccc4C#N)cc23)c1`, the Potency in [1] is > 11.4 µM (inactive); in [5], > 46 µM (inactive); in test [6] it was > 46 µM (inactive). In addition, the activity change, negative = inhibition is -28.4% (inactive) in test [2], 12.9% (inactive) in test [3] and 0.748% (inactive) in test [12]. The activity, negative = inhibition in test [4] was -7.62% (inactive). Moreover, the Potency result in test [7] and in test [10] was “inactive” in each case. Moreover, the max response in test [12] (setting [18]) was found to be 4.98%; in test [12] (setting [19]), 4.86%. In test [13], the result was inactive.

As for `COc1ccccc1CN1CCCC2(CCN(C(=O)c3cnccn3)CC2)C1`, the results for the Potency in test [1], in [6] and in test [16] were > 11.4 µM (inactive), > 46 µM (inactive) and 3.98 µM (active), respectively. Further, the activity change, negative = inhibition in test [2] was 4.14% (inactive); in test [12], 3.91% (inactive). Besides, the Potency entry in [14], in test [7], in test [15] and in [8] was “inactive” throughout. Also, the max response in test [12] (setting [18]) is -6.38%; in test [12] (setting [19]), 0.432%. Further, the result in test [13] was inactive.

For `COc1ccc(-c2nc3cnc(Oc4ccccc4)nc3n(Cc3cccs3)c2=O)cc1`, the Potency is > 11.4 µM (inactive) in test [1], > 9.22 µM (inactive) in [5], > 46 µM (inactive) in test [6] and 2.51 µM (active) in [17]. Further, the activity change, negative = inhibition is 0.136% (inactive) in [2], -1.73% (inactive) in [3] and -0.637% (inactive) in [12]. For the same compound, in test [4], the activity, negative = inhibition was 16.1% (inactive). In addition, the Potency entry in [7] and in [15] was “inactive” throughout. Besides, the max response is 27.6% in [12] (setting [18]) and 28.4% in test [12] (setting [19]). Further, the result in [13] was inactive.

For `O=C(c1ccncc1)N1CCC[C@@]2(CCN(C(c3ccccc3)c3ccccc3)C2)C1`, the Potency in [1] was > 11.4 µM (inactive); in test [6] it was > 46 µM (inactive). The activity change, negative = inhibition in test [2] was -4.57% (inactive); in test [3] it was 17.1% (inactive); in [12], -4.39% (inactive). Besides, the activity, negative = inhibition in test [4] is 0.76% (inactive). The Potency result in test [7] is “inactive”. Moreover, the max response in test [12] (setting [18]) is -3.62%; in test [12] (setting [19]) it was -3.76%. Further, in [13], the result was inactive.

Regarding `COc1ccc(-n2c(=O)cnc3cnc(Nc4ccccc4)nc32)cc1`, the Potency in test [1] is > 11.4 µM (inactive); in test [5], > 9.22 µM (inactive); in [6], > 46 µM (inactive). Also, the activity change, negative = inhibition was -13.4% (inactive) in test [2], 5.4% (inactive) in [3] and 7.14% (inactive) in test [12]. Also, the activity, negative = inhibition in test [4] is -1.48% (inactive). The Potency entry in [7] was “inactive”. Besides, the results for the max response in test [12] (setting [18]) and in test [12] (setting [19]) were 8.28% and 18.1%, respectively. Moreover, the outcome in test [13] was inactive.

For the origin of these results see PubChem BioAssay (NCATS).
